# Laboratory results as given in PubChem BioAssay (NCATS).
# Inconclusive results are not listed. Where a call stands in place of a potency, no number is given. The source made the active and inactive calls. Calls follow the shape of the dose curve; as a rule, active = well fitted curve in the direction sought with a large enough effect; inconclusive = small, poorly fitted or top-dose-only effect, or another doubt; inactive = no such curve, though single readings can be large; an effect the other way counts as inactive or inconclusive.
# Experiments:
# [1] = system: Zika virus NS2B-NS3 protease; experiment: Primary screen GU AMC qHTS for Zika virus inhibitors (AID 1347154); details: Zika NS2B-NS3 unlinked protease, AMC fluorogenic substrate; series mostly up to 54.1 µM; also: nearly all actives have a fitted effect of over 70% in size
# Outline: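 Fluorogenic AMC-substrate cleavage by noncovalent NS2B-NS3 protease complex (25 nM, pH 8.0 Tris buffer with Tween 20) followed for 15 minutes at room temperature (~20% conversion). Percent inhibition from ex340/em450 signal change, fitted by 4-parameter Hill equation.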
# [2] = system: Zika virus NS2B-NS3 protease (unlinked complex); experiment: Primary screen GU Rhodamine qHTS for Zika virus inhibitors: Unlinked NS2B-NS3 protease assay (AID 1347159); details: Recombinant ZIKV NS2B-NS3 protease, Rhodamine110 substrate fluorescence; series mostly up to 107 µM; also: nearly all actives have a fitted effect of over 60% in size; also: potency is read from the fitted curve at half-maximal effect
# Outline: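 Percent inhibition came from the 15-min rise in Rhodamine110 fluorescence (1.5 microM substrate, ~15% conversion), normalized to no-inhibitor and no-enzyme wells and Hill-fitted. Unlinked protease, 25 nM, pH 8.0 Tris buffer; compounds up to 114 microM, 15-min preincubation.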
# [3] = system: Zika virus NS2B-NS3 protease (linked construct); experiment: Primary screen NINDS Rhodamine qHTS for Zika virus inhibitors (AID 1347160); details: purified NS2B-NS3 protease, Rhodamine110 substrate fluorescence; series mostly up to 57.1 µM; also: nearly all actives have a fitted effect of over 55% in size
# Outline: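 Rhodamine110-peptide cleavage (1.5 µM substrate) by 25 nM linked NS2B-NS3 enzyme at pH 8.0 (Tris, Tween 20), after 15 min RT preincubation with compounds; 15-min fluorescence change normalized to controls and Hill-fitted.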
# [4] = Confirmatory screen GU Rhodamine qHTS for Zika virus inhibitors qHTS (AID 1347157); details: purified enzyme assay, Rhodamine110 substrate fluorescence, 15 min; series mostly up to 65.2 µM; also: potency is read from the fitted curve at half-maximal effect; nearly all actives have a fitted effect of over 70% in size
# Outline: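 A qHTS format was used, with compound concentrations ranging up to 114 microM. Each compound was preincubated with 25 nM NS2B-NS3 protease, and the substrate was then added at 1.5 microM. Curves were fitted with a 4-parameter Hill model.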
# [5] = Confirmatory screen NINDS Rhodamine qHTS for Zika virus inhibitors (AID 1347161); details: purified enzyme assay, Rhodamine110 substrate fluorescence, 15 min; series mostly up to 114 µM; also: potency is read from the fitted curve at half-maximal effect; nearly all actives have a fitted effect of over 60% in size
# Outline: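 Single-chain NS2B-NS3 protease, 25 nM, pH 8.0; compounds preincubated 15 min. Activity: Rhodamine110 release from 1.5 microM substrate over 15 min, room temperature, data fitted to 4-parameter Hill.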
SMILES,Potency [1],Potency [2],Potency [3],Potency [4],Potency [5]
NC(=O)c1cccc(-c2cc(Nc3ccc(OC(F)(F)F)cc3)ncn2)c1,inactive,inactive,inactive,,
COc1ccc(Cc2ccc(NC(N)=O)cc2)cc1-c1cccc(Cl)c1,inactive,inactive,inactive,,
CN(C)Cc1ccc(-c2nc3cccc4c3n2CCNC4=O)cc1,,inactive,inactive,,
Cc1cccc(Nc2nc(-c3ccncc3)cs2)c1,inactive,inactive,inactive,,
CCOc1ccc(Nc2nc(-c3c(C)nc4ccccn34)cs2)cc1,inactive,inactive,inactive,,
CC(=O)N(C)C1(c2ccccc2)CCN(CCC[C@]2(c3ccc(Cl)c(Cl)c3)CCCN(C(=O)c3ccccc3)C2)CC1,inactive,inactive,inactive,,
Cc1c(NC(=O)c2ccc(C(C)(C)C)cc2)cccc1-c1cn(C)c(=O)c(Nc2ccc(C(=O)N3CCOCC3)cc2)n1,,inactive,inactive,,
CN1CCN(CCOc2cc(OC3CCOCC3)c3c(Nc4c(Cl)ccc5c4OCO5)ncnc3c2)CC1,inactive,inactive,inactive,,
CNC(=O)c1ccc2cc(C3(O)CCn4cncc43)ccc2c1 (stereo unspecified),,inactive,inactive,,
CC(C)(C)OC(=O)N[C@H]1CCCCCC=C[C@@H]2C[C@@]2(C(=O)NS(=O)(=O)C2CC2)NC(=O)[C@@H]2C[C@@H](OC(=O)N3Cc4cccc(F)c4C3)CN2C1=O,,35.5 µM (active),inactive,49.4 µM (active),49.4 µM (active)
COc1ccc(C2Sc3ccccc3N(CCN(C)C)C(=O)C2OC(C)=O)cc1 (stereo unspecified),inactive,inactive,inactive,,
